About 75 (0.5%) of roughly 16,000 compounds were called active. The sample holds actives, similar compounds and a random draw of the others, so the mix is not that of the screen. Rule as the data show it: active = inhibition above about 30%; inactive = the rest.
Target: Protein phosphatase methylesterase 1 (Homo sapiens) (UniProt Q9Y570)
Assay: Maybridge compound blocking human PME-1 (AID 2291)
Conditions: recombinant PME-1, FP-Rh probe fluorescence polarization; at 9 µM; active compounds read high

Chain of Protein phosphatase methylesterase 1 (Homo sapiens) (Q9Y570 whole entry, looked up): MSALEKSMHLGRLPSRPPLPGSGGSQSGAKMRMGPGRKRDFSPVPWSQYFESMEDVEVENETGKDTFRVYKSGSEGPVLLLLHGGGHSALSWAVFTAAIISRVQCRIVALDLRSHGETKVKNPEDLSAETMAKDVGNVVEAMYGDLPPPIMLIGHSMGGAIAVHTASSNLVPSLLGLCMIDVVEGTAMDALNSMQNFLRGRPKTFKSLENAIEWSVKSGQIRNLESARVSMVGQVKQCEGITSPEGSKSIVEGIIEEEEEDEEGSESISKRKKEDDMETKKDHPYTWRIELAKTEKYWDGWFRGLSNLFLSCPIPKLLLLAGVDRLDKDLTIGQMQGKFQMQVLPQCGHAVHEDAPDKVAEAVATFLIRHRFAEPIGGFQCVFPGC

inhibition, inactive:
Cn1c(CN2C(=O)CSc3ccc(C(F)(F)F)cc32)nnc1SCC(=O)c1ccccc1 5.25%
CCOC(=O)C(=CNc1cc(C(F)(F)F)ccc1NCc1ccccc1)C(=O)OCC 1.63%
NNC(=O)c1ccc(Cl)cc1Cl 15.5%
CSc1c(C#N)c(N)nc(SCC(=O)c2ccc(OC(F)F)cc2)c1C#N -10.3%
O=C(NNC(=O)C1c2ccccc2Oc2ccccc21)c1cccc(F)c1 0.119%
COc1ccc(-c2ccc(/C=N/NC(=O)CCc3ccc(O)cc3)s2)cc1 -3.06%
CC1(C)C=Cc2cc(-c3noc(-c4ccccc4)n3)ccc2O1 -23.5%
Clc1ccc(C2=NN(Cc3ccccc3)CC2)s1 2.04%
CC(C)(C)C(=O)OCC(N)=S -1.98%
OC1(C#Cc2ccccc2)CCN(Cc2ccccc2)CC1 4.15%
Cc1cc2c(cn1)C(=O)c1ccccc1-2 4.96%
COc1ccc(-c2nnc(SCC(O)C(F)(F)F)n2-c2cccc(OC)c2)cc1 (configuration not stated) 1.14%
O=S(=O)(NC1Cc2ccccc2C1)c1ccc(-c2csnn2)cc1 7.03%
CC(C)CC(NC(=O)OC(C)(C)C)C(=O)OCc1ccc(CC(=O)O)cc1 (configuration not stated) -2.54%
O=C1CSC(=S)N1c1ccc(N2CCCCCC2)c(N2C(=O)CSC2=S)c1 -4.27%
O=C(O)/C=C/C(=O)Nc1ccc(NC(=O)c2ccccc2O)cc1 -5.93%
N#Cc1cn(C2CCCCC2)c(=O)[nH]c1=O 6.75%
CN(NS(=O)(=O)CS(C)(=O)=O)c1ncccc1[N+](=O)[O-] 5.17%
Cc1ccc2oc(=O)n(CC/C(N)=N/OC(=O)c3ccc(C(F)(F)F)nc3C)c2c1 4.33%
COc1ccc(-c2csc(-c3cc(C)on3)n2)cc1 9.36%
O=C1CCN(Cc2ccccc2)C(=O)N1c1ccc2c(c1)CCO2 5.14%
O/N=C(\c1ccccc1)c1ccccn1 1.61%
CSc1nccc(-c2ccc(S(=O)(=O)n3nc(C)c(Br)c3C)s2)n1 -1.68%
O=C(O)CCc1cccnc1 5.03%
N#CC(Cc1ccccc1)Sc1ccccc1 (configuration not stated) 3.19%
COCCOc1ccc(NC(=S)N2CCOCC2)cc1 -0.885%
FC(F)(F)c1ccc(Cl)c(NC(=S)NN=C2CCCCCC2)c1 0.88%

Source: PubChem BioAssay AID2291 (The Scripps Research Institute Molecular Screening Center, 2010)
